Structures are written as SMILES. A number with no mark means an inactive call. How the calls were made is not given here. Some results are limits rather than exact numbers.

This note sets out measurements from PubChem BioAssay (NCATS).
Potency means the concentration at half of the fitted maximal effect.

In the experiment the test system is HIV-1 nucleocapsid protein NCp7 (binding to TG oligonucleotide). Kind of experiment: HIV Nucleocapsid (AID 346).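 Further: potency is for inhibitors that block NC binding and lower polarization.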 As to conditions: HIV-1 NC / fluorescein-TGTGTGTG probe, fluorescence polarization. In short, it runs like this:
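Inhibition of nucleocapsid binding to single-stranded 5'-TGTGTGTG probe (10 nM) was measured by fluorescence polarization after 1 hr at room temperature with 100 nM protein under high-salt, zinc-containing, reducing conditions.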
(Polarisation of emitted light reports the rotation of a fluorescent probe.)
Regarding `Cc1nc2cnc(N3CCN(C)CC3)nc2n(C2CC2)c1=O`, the Potency is more than 20 µM.
Turning to `Clc1ccccc1-c1ccc2ncnc(NCc3cccnc3)c2c1`, the Potency is more than 20 µM.
With `N#CCCn1c(=O)c(CCc2ccccc2)nc2cnc(N3CCOCC3)nc21`, the Potency is more than 20 µM.
Take `COc1ccc(CNc2ncncc2-c2cccc(C#N)c2)c(OC)c1`: the Potency was more than 20 µM.
The figure for `COc1ccccc1CNc1ncnc2ccc(-c3ccccc3C#N)cc12` is more than 20 µM.
The figure for `COc1ncc2nc(CCc3ccccc3)c(=O)n(CCC#N)c2n1` is more than 20 µM.
With `N#Cc1cccc(NC(=O)N2CC[C@@]3(CCCN(C(=O)c4ccncc4)C3)C2)c1`, the Potency is more than 20 µM.
Regarding `c1ccc2c(N3CCNCC3)nc(-c3ccoc3)nc2c1`, the Potency is more than 20 µM.
For `N#CCCn1c(=O)c(-c2cccs2)nc2cnc(N3CCNCC3)nc21` the value was 16.4 µM; for `COc1cccc(-c2cncnc2NCCN2CCOCC2)c1`, more than 20 µM.
On to `COc1ccccc1-c1nc(NCc2cccs2)c2ccccc2n1`, for which the Potency was more than 20 µM.
With `CN(C)c1ncc2ncc(=O)n(CCC#N)c2n1`, the Potency is more than 20 µM.
In the case of `COc1ccc(Oc2ncc3nc(-c4ccc(Cl)cc4)c(=O)n(C4CC4)c3n2)cc1`, the Potency is more than 20 µM.
Take `Cc1noc(C)c1C(=O)N1CCC2(CCCN(C(=O)Nc3cccc(C#N)c3)C2)CC1`: the Potency is more than 20 µM.
As to `O=C(c1cnccn1)N1CCC[C@@]2(CCN(Cc3ccncc3)C2)C1`, the Potency is more than 20 µM.
Regarding `COCCn1c(=O)c(-c2cc(F)cc(F)c2)nc2cnc(N3CCNCC3)nc21`, the Potency was more than 20 µM.
On to `CNc1ncnc2ccc(-c3ccccc3CN(C)C)cc12`, for which the Potency is more than 20 µM.
For `Cn1cccc1C(=O)N1CCC2(CC1)CN(Cc1cc(C(F)(F)F)cc(C(F)(F)F)c1)C2` the value was more than 20 µM.
For `CN(C)c1ncnc2ccc(-c3ccccc3C(F)(F)F)cc12`, the Potency is more than 20 µM.
On to `COc1ccc(-n2c(=O)c(-c3ccc(Cl)cc3)nc3cnc(N(C)C)nc32)cc1`, for which the Potency is more than 20 µM.
The figure for `COCCn1c(=O)c(-c2ccccc2)nc2cnc(Nc3cccc(OC)c3)nc21` is more than 20 µM.
The figure for `COc1cccc(-c2nccc(N(C)Cc3ccco3)n2)c1` is more than 20 µM.
As for `CN1CCN(c2ncc3nc(-c4cc(F)cc(F)c4)c(=O)n(C)c3n2)CC1`, the Potency is more than 20 µM.
For `CC(=O)NCCNc1ncnc2ccc(-c3ccc4c(c3)OCO4)cc12`, the Potency is more than 20 µM.
Turning to `COc1ccccc1CN1CC2(CCN(C(=O)c3cc(C(F)(F)F)cc(C(F)(F)F)c3)CC2)C1`, the Potency is more than 20 µM.
With `O=c1cnc2cnc(Oc3ccccc3)nc2n1C[C@H]1CCCO1`, the Potency was more than 20 µM.
Regarding `Cc1noc(C)c1C(=O)N1CCC2(CC1)CCN(c1ncccn1)CC2`, the Potency was more than 20 µM.
As for `O=C(c1cnccn1)N1CCC[C@@]2(CCN(c3cccc(-c4ccccc4)c3)C2)C1`, the Potency was more than 20 µM.
Consider `Cc1cnc(CNc2ncncc2-c2ccc(N(C)C)cc2)cn1`, for which the Potency was more than 20 µM.
Regarding `Cc1cccc(CNc2ncncc2-c2ccc3c(c2)OCO3)c1`, the Potency is more than 20 µM.
For `COc1ncc2nc(-c3cccs3)c(=O)n(C)c2n1` the value was more than 20 µM.
On to `CN1CCN(c2nc(-c3cccc(NS(C)(=O)=O)c3)nc3ccccc23)CC1`, for which the Potency was more than 20 µM.
With `COCCn1c(=O)c(-c2ccc(Cl)cc2)nc2cnc(Oc3ccccc3)nc21`, the Potency is more than 20 µM.
Regarding `c1cncc(CNc2cc(-c3ccoc3)ncn2)c1`, the Potency is more than 20 µM.
As for `FC(F)(F)c1ccccc1-c1ccc2ncnc(N3CCOCC3)c2c1`, the Potency was more than 20 µM.
For the compound `COc1ccc(-c2nc3cnc(N4CCN(C)CC4)nc3n(CCc3ccccc3)c2=O)cc1`, the Potency was more than 20 µM.
The figure for `c1csc(CNc2ncnc3ccc(-c4ccoc4)cc23)c1` is more than 20 µM; for `COc1cccc(-c2nc(N(C)Cc3ccco3)c3ccccc3n2)c1` it is more than 20 µM.
For `COc1ccccc1-c1nc(N(C)C)c2ccccc2n1` the value was more than 20 µM.
`O=c1c(-c2ccc(F)cc2)nc2cnc(N3CCOCC3)nc2n1CCc1ccccc1`: the Potency is more than 20 µM.
